Shown are actives, neighbours in structure and some others; about 7.8% of the full set was active somewhere.
MARV entry inh – inhibitors of Marburg virus binding or cell entry. Marburg virus pseudotyped entry inhibition, cell reporter. Potency, µM (doses to about 37.8 µM), inactives show at the highest dose activity change, negative = inhibition, actives largely listed as inhibitors. 1.8% of 300,000 active; calls by dose curve; tested in HEK293 cells; note: potency is the fitted concentration of half-maximal effect
Lassa entry inh – blocks Lassa virus binding to or entry into cells; Lassa virus pseudotype entry inhibition, cell reporter; Potency, µM (titrated, usually from 37.9 µM), without a hit: at the highest dose activity change, negative = inhibition, most hits filed as inhibitors; 1.2% of 300,000 active; calls by dose curve; tested in HEK293 cells; note: potency is the fitted concentration of half-maximal effect; nearly all actives have a fitted effect of over 50% in size
Vaccinia Venus – inhibitors of vaccinia virus (Venus reporter); AID 720580; Vaccinia virus Venus reporter expression, fluorescence; Potency, µM (titrated, usually from 36.5 µM), for inactives: top-dose activity change, negative = inhibition, actives largely listed as inhibitors; 0.46% of 330,000 active; calls by dose curve; tested in A549 cells; note: potency is the fitted concentration of half-maximal effect; nearly all actives have a fitted effect of over 30% in size
HCV inh – HCV inhibition; Huh7.5.1 HCVcc-Cre infection, luciferase reporter, 44 h; Potency, µM (highest dose often 41.8 µM), for the others: at the top dose activity change, negative = inhibition, actives largely listed as inhibitors; 3.4% of 340,000 active; active = well fitted inhibition curve with a large enough effect; inconclusive = small, poorly fitted or top-dose-only effect, or another doubt; inactive = no such curve, though single readings can be large or run the other way; note: potency is the fitted concentration of half-maximal effect
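After 44 h co-culture of compound, cells and HCVcc-Cre (~0.5 moi), substrate is added for 15 min at room temperature and luciferase measured over 15 sec. Cells were seeded at 1,000/well and pre-cultured 4 h.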
HCMV antiviral – blocks human cytomegalovirus replication; activity change, negative = inhibition, % at 57.5 µM; 4.5% of 410,000 active; HFF cells, HCMV-luciferase reporter, 72 h; stronger effect = lower value; in the data active = activity change below about -60%; inconclusive = no clear call, values can overlap the other calls; inactive = above about -39%
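Inhibition of viral replication was scored as loss of reporter luminescence in HFFs infected with HCMV-luciferase (MOI 1 PFU/cell) for 72 h; compounds tested at 2 doses, normalized to buffer and Salinomycin controls.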
VACV mCherry inh – vaccinia inhibition (mCherry reporter) | Potency, µM (series often up to 36.5 µM), without a hit: at the top dose activity change, negative = inhibition, usual class: inhibitors | Vaccinia virus mCherry reporter infection, fluorescence | 0.63% of 310,000 active; calls by dose curve; tested in A549 cells; note: potency is the fitted concentration of half-maximal effect; nearly all actives have a fitted effect of over 35% in size
Starred values were filed as active, the others as inactive; i = inactive; ? = inconclusive; / = not tested or not shown; [ ] = another dose, or the depositor's remark. % is set by controls: 0 for no effect and ±100 for the full control effect.

SMILES	MARV entry inh	Lassa entry inh	Vaccinia Venus	HCV inh	HCMV antiviral	VACV mCherry inh
Cc1ccc(-c2[nH]ncc2CNCCc2cnn(-c3ccccc3)c2)cc1C	8.91µM*	-3.7%	-23.1%	?	2.8	-28.7%
COc1cccc(NC(=O)Nc2cc(C)ccc2OC)c1	?	3.0%[46.1 µM]	-25.7%	-26.1%	?	-6.0%
O=C(c1cnccn1)N1CC(=O)N2[C@H](C1)[C@@H](c1ccc(Br)cc1)[C@@H]2CO	/	/	/	/	-3.7	/
Cc1csc(NC(=O)c2ccc(OCC3CCCO3)cc2)n1 (stereo not drawn)	4.47µM*	3.55µM*	-3.7%	11.2µM*	-12.6	-12.4%
COc1ccc(C2CC(=O)c3c(C)nc(N4CCN(Cc5ccccc5)CC4)nc3C2)cc1OC (stereo not drawn)	18.3µM*	8.2µM*	/	3.55µM*	-97.7*	/
CN(c1ccc(C(=O)Nc2ccc(Cl)cn2)cc1)S(=O)(=O)c1ccccc1	/	/	/	11.2µM*	-66.1*	/
C(=N\Nc1nc2ccccc2[nH]1)/c1ccccc1	-1.5%	-0.7%	-29.5%	-19.7%	51.6	-27.1%
CCN(C(=O)Cn1cnc2c1c(=O)n(C)c(=O)n2C)c1ccccc1C	/	-14.4%[46.1 µM]	-1.8%	/	-0.3	-8.3%
CCOC(=O)CNC(=O)CSc1nnc(NC(=O)c2ccc(C)cc2)s1	6.31µM*	?	-1.6%	3.5%	-29.1	-15.7%
CCOc1cc(Br)cc(C2NC(=O)c3c(sc4c3CCN(C)C4)N2)c1O (stereo not drawn)	16.7%[46.1 µM]	21.3%[46.1 µM]	-10.5%	/	16.8	i
NCC[C@H]1CCC[C@H](CCN)N1	-3.7%	/	/	/	/	/
Cc1ccc(/C=N/Nc2cc(C)nc(NCc3ccccc3)n2)cc1	?	?	-7.1%	7.08µM*	-11.7	?
Cc1ccc(N(C(=O)c2snc(C(N)=O)c2N)C(C(=O)NC2CCCC2)c2ccco2)cc1 (stereo not drawn)	?	?	-23.4%	-21.0%	-71.3*	-15.3%
C=CC[C@@H](CC(=O)N(CCO)Cc1ccccc1)C(=O)NC[C@@H](OC(=O)[C@@H](CC=C)Cc1ccc(F)cc1)c1ccccc1	/	/	-7.1%	?	2.7	10.7%
O=C1C(c2cc(=O)c3ccccc3[nH]2)=C(O)c2ccccc21	5.62µM*	?	?	8.1%	12.7	?
O=[N+]([O-])c1cc([N+](=O)[O-])c(Oc2cc(Cl)cc(Cl)c2)cc1NN1CCCCC1	/	/	-15.1%	3.3%	-78.1*	?
Cc1cc(O)cc(O)c1C(=O)Cc1ccccc1	?	?	-22.5%	9.4%	-70.6*	-27.0%
COc1ccc(NC(=O)c2ccco2)cc1NC(=O)c1cc(Br)ccc1Cl	/	?	-20.0%	/	?	i
Cc1cc(=O)n2c3ccccc3n(CC(O)CN3CCOCC3)c2c1C#N (stereo not drawn)	-8.4%[46.1 µM]	-9.6%[46.1 µM]	-8.6%	?	-15.7	-8.3%
Cc1cc(C)n(-c2nc(NCC(C)O)c3c4c(sc3n2)CCCC4)n1 (stereo not drawn)	?	?	-9.0%	5.62µM*	-17.4	/
COc1cc(-c2nnc(SC/C=C/c3ccccc3)n2N)cc(OC)c1OC	?	0.1%	11.3%	-8.2%	23.8	5.7%
COc1ccc(OC)c(/C=N/NC(=O)c2[nH]ncc2Br)c1	-1.6%	?	-16.3%	7.8%	-22.3	-15.0%
CC1CCc2c(sc(NC(=O)CSc3ncn[nH]3)c2C#N)C1 (stereo not drawn)	/	/	/	11.2µM*	-66.1*	/
COc1cc(CNC(=O)CSCc2nc3cccnc3n2C2CCCCC2)cc(OC)c1OC	/	-23.8%[46.1 µM]	-4.3%	/	10.4	-3.8%
O=C(Nc1cccc2ncccc12)c1ccc(-c2ccc(Br)cc2)o1	?	-0.6%	/	-20.3%	17.9	/
SMILES	MARV entry inh	Lassa entry inh	Vaccinia Venus	HCV inh	HCMV antiviral	VACV mCherry inh
NC(=O)c1ccc(N=Cc2ccc([N+](=O)[O-])s2)cc1	?	?	8.7%	?	-97.5*	-8.2%
Cc1ccc(C(C)NC(=S)NC2CCCCC2)cc1C (stereo not drawn)	/	/	/	/	-75.2*	/
O=c1c2ccccc2c(-c2ccc(Cl)cc2)nn1-c1ccccc1	-2.2%	-2.0%	/	?	-63.4*	/
Cc1ccc(NC(=O)Nc2cccs2)c(C)c1	9.5%[46.1 µM]	/	-0.7%[7.34 µM]	/	-10.0	-11.4%[7.34 µM]
CCc1ccccc1OCC(=O)Nc1nc(-c2cccnc2)cs1	?	-23.7%	?	?	-65.2*	?
CC(=O)Nc1ccc(Nc2cc3c(cn2)nc(-c2cccc(F)c2)n3C)cc1	/	/	/	/	21.4	/
CCCn1c(N)c(C(=O)CSc2ncc(C(F)(F)F)cc2Cl)c(=O)[nH]c1=O	?	3.16µM*	-6.8%	-9.2%	-35.0	-5.9%
CCN1CCN(CC(=O)Nc2sc3c(c2C#N)CCC(C)C3)CC1 (stereo not drawn)	?	6.4%	-17.5%	35.5µM*	-38.6	-2.7%
CC(C)Cn1c(N)c(C(=O)COC(=O)c2ccc3c(c2)OCCO3)c(=O)n(C)c1=O	?	?	/	7.08µM*	?	/
CCOC(=O)c1c(-c2ccccc2)oc2ccc(OC)cc12	27.7%	-1.0%	5.2%	11.2µM*	9.1	/
N#CCC(=O)N1CC2(CC(c3cccc(NC(=O)COc4ccc(Cl)cc4)c3)=NO2)C[C@@H]1C(N)=O (stereo partly drawn)	/	/	-3.4%	-1.6%	-7.4	i
COc1ccc(Nc2nc(NCc3ccco3)nc(N/N=C/c3ccc(O)cc3)n2)cc1	?	-3.0%	-25.8%	?	-61.0*	?
O=C(OCc1cccc(C(F)(F)F)c1)c1cc([N+](=O)[O-])ccc1N1CCOCC1	-21.9%	0.0%	-8.4%	?	-30.6	-4.6%
O=C(O)c1cccc(N2CCCCS2(=O)=O)c1	-0.8%	6.5%	-2.2%	12.3%	-99.8*	-5.8%
Cc1ccccc1C(=O)O/N=C/c1c(N2CCOCC2)n(C)c2ccccc12	?	-16.0%	/	1µM*	-98.8*	/
Cc1cc(NC(=O)CSCC(=O)Nc2ccccc2Oc2ccccc2)no1	2.82µM*	?	-10.6%	?	-37.5	-2.5%
Cc1ccc(C23OCCN2CCn2nc4ccccc4c23)cc1 (stereo not drawn)	/	/	-3.1%	-5.8%	6.3	i
COc1cc(Cl)c(C)cc1NC(=O)CSc1nc2c(c(=O)[nH]1)CCCC2	-1.3%[46.1 µM]	-6.9%[46.1 µM]	9.5%	/	-7.4	-7.2%
